This is an account of results in the supplement of paper PMC13380429.

In experiment [1] the test system is Vero E6 infected with SARS-CoV-2. Briefly: morphology score (similarity to uninfected cells); higher = more like uninfected cells. Particulars: 24 h.
Experiment [2] has the same test system. As to the kind of experiment: SARS-CoV-2 infection rate relative to infected DMSO; higher = more infection, active = 60 or less. The conditions noted are these: 24 h.

`CN(C)CC[C@H](CSc1ccccc1)Nc1ccc(S(=O)(=O)NC(=O)c2ccc(N3CCN(Cc4ccccc4-c4ccc(Cl)cc4)CC3)cc2)cc1[N+](=O)[O-]` (10 µM) returned a morphology score in experiment [1] of 0.105. Moreover, the SARS-CoV-2 infection rate in experiment [2] was 108% (inactive).
For `O=C(O)c1cccnc1` [niacin] (10 µM), in that order: 0.195 and 102% (inactive).
For `C=CCN1C[C@H](C)N([C@H](c2ccc(C(=O)N(CC)CC)cc2)c2cccc(O)c2)C[C@H]1C` (10 µM), in that order: 0.1 and 105% (inactive).
In experiment [1], `CC(C)=CCC/C(C)=C/CC/C(C)=C/CSc1ccccc1C(=O)O` [salirasib] (10 µM) registered a morphology score of 0.161. The SARS-CoV-2 infection rate in experiment [2] was 89% (inactive).
The corresponding values for `CC(C)C[C@H](NC(=O)[C@H](Cc1ccccc1)NC(=O)c1cnccn1)B(O)O` [bortezomib] (10 µM) are -0.0961 and 96.5% (inactive).
The corresponding values for `CN(Cc1cc(Br)cc(Br)c1N)C1CCCCC1` [bromhexine] (10 µM) are -0.0228 and 102% (inactive).
For `CC(C)c1ccc(NC(=O)Cn2cnc3c2c(=O)n(C)c(=O)n3C)cc1` (10 µM), in that order: 0.0452 and 109% (inactive).
In turn, `COc1cc(C(=S)N2CCOCC2)cc(OC)c1OC` [sulmetozine] (10 µM) yielded a morphology score in experiment [1] of 0.0452. The SARS-CoV-2 infection rate in experiment [2] is 106% (inactive).
The corresponding values for `NC1=NC(=O)N([C@H]2C[C@H](O)[C@@H](CO)O2)CN1` (10 µM) are 0.0264 and 106% (inactive).
For `Cc1c(-c2ccnn2C)cc(C(=O)NCc2ccc(S(C)(=O)=O)cn2)c(=O)n1-c1cccc(C(F)(F)F)c1` (10 µM), in that order: 0.101 and 106% (inactive).
As for `CN[C@@H](C)[C@H]1[C@H](O)C[C@@]2(C)[C@@H]3CC[C@H]4C(C)(C)[C@@H](NC)CC[C@@]45C[C@@]35CC[C@]12C` [cyclovirobuxin-D] (10 µM), in experiment [1], the morphology score worked out at 0.331. The SARS-CoV-2 infection rate in experiment [2] is 97% (inactive).
In experiment [1], `C=CC[C@]1(O)CC[C@H]2[C@@H]3CCC4=CC(=O)CCC4=C3C=C[C@@]21C` [altrenogest] (10 µM) displayed a morphology score of 0.0206. Further, the SARS-CoV-2 infection rate in experiment [2] is 105% (inactive).
The corresponding values for `CCCN1CCO[C@@H]2c3cc(O)ccc3OC[C@H]21` (10 µM) are 0.173 and 87% (inactive).
As to `O=C(O)Cc1sc(-c2ccccc2)nc1-c1ccc(Cl)cc1` [fentiazac] (10 µM), in experiment [1], the morphology score came to 0.0803. The SARS-CoV-2 infection rate in experiment [2] was 100% (inactive).
For `NS(=O)(=O)c1cc2c(cc1Cl)NCNS2(=O)=O` [hydrochlorothiazide] (10 µM), in that order: 0.0281 and 110% (inactive).
The corresponding values for `CC(=O)/N=c1/sc(S(N)(=O)=O)nn1C` [methazolamide] (10 µM) are -0.0286 and 105% (inactive).
On to `CCC[C@H](NC(=O)[C@@H]1[C@H]2CCC[C@H]2CN1C(=O)[C@@H](NC(=O)[C@@H](NC(=O)c1cnccn1)C1CCCCC1)C(C)(C)C)C(=O)C(=O)NC1CC1` [telaprevir] (10 µM), for which, in experiment [1], the morphology score turned out to be 0.229. Further, the SARS-CoV-2 infection rate in experiment [2] is 106% (inactive).
The corresponding values for `O=C1C(=Cc2cccnc2)C(=O)c2ccccc21` (10 µM) are 0.19 and 99% (inactive).
For `CN1CCN(CCCN2c3ccccc3Sc3ccc(Cl)cc32)CC1` [prochlorperazine] (10 µM), in that order: 0.742 and 27.5% (active).
`COCC(=O)Nc1c(I)c(C(=O)NCC(O)CO)c(I)c(C(=O)N(C)CC(O)CO)c1I` (centres undefined) [iopromide] (10 µM) yielded a morphology score in experiment [1] of -0.11. Besides, in experiment [2], the SARS-CoV-2 infection rate is 106% (inactive).
For `COc1ccc(C2(CNC(=O)c3ccc(NC(=O)c4ccco4)cc3)CCOCC2)cc1` (0.833333 µM), in that order: 0.269 and 93% (inactive).
The corresponding values for `C[N+](C)(C)CC(O)CC(=O)[O-]` (centres undefined) [carnitine-(D/L)] (10 µM) are -0.213 and 117% (inactive).
